Reference: article PMC7862700, “An all-to-all approach to the identification of sequence-specific readers for epigenetic DNA modifications on cytosine”

Experiments:
Assay in all cases: DAPPL (digital affinity profiling via proximity ligation, sequencing); 10 mM Tris-HCl pH 7.5, 50 mM NaCl, 1 mM DTT, 4% glycerol, room temperature, 30 min; GST-TFs on glutathione beads, 16-mer random dsDNA library, 0.1% formaldehyde crosslink after washing; high values mean tight binding
Conditions in all cases: protein: recombinant; tags: N-terminal GST; dsDNA, one strand shown
[1] = molecular target: T1, FLI1 (Homo sapiens, UniProt Q01543 1-452)
T1 sequence: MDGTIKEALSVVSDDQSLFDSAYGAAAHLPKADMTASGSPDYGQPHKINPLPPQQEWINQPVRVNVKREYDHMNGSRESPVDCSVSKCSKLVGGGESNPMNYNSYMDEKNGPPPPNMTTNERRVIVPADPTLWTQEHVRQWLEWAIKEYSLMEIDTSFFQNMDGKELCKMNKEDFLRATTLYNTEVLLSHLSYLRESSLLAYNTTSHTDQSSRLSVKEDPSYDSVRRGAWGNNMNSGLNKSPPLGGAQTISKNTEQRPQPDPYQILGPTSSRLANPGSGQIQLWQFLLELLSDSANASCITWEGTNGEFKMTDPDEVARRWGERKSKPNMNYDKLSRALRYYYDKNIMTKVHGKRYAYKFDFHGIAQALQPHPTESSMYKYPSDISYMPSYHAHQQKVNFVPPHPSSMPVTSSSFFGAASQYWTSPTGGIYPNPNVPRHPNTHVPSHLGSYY
Method in brief: (§1)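 Human transcription factors carrying a GST fusion were produced in yeast, bound to glutathione beads, tagged with DNA barcodes and pooled together with a tag-only sample. Each pool was held with 200 nmole of a random double-stranded 16-mer DNA library in Tris/NaCl/DTT/glycerol buffer for 30 min at room temperature, then washed, crosslinked in 0.1% formaldehyde, proximity-ligated with BsaI/T4 ligase (1 h, 37 °C), PCR-amplified and sequenced on an Illumina NextSeq500. Binding signal is the read frequency of each hexamer for a given factor divided by its frequency in the tag-only sample.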

[2] = molecular target: T2, GABPA (Homo sapiens, UniProt Q06546 1-454)
T2 sequence: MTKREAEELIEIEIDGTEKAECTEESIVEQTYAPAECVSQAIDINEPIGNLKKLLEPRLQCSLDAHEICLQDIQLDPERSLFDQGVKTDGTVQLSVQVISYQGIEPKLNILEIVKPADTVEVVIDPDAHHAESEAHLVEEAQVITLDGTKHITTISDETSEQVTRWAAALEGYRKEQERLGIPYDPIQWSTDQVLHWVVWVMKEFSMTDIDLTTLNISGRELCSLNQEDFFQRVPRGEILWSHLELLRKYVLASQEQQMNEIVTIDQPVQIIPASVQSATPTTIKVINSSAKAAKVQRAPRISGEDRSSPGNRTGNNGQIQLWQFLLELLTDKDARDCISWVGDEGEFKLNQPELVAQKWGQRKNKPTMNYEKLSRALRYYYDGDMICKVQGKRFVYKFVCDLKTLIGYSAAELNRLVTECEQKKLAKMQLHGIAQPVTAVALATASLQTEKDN
Method in brief: as §1

[3] = molecular target: T3, ERG (Homo sapiens, UniProt P11308 1-479)
T3 sequence: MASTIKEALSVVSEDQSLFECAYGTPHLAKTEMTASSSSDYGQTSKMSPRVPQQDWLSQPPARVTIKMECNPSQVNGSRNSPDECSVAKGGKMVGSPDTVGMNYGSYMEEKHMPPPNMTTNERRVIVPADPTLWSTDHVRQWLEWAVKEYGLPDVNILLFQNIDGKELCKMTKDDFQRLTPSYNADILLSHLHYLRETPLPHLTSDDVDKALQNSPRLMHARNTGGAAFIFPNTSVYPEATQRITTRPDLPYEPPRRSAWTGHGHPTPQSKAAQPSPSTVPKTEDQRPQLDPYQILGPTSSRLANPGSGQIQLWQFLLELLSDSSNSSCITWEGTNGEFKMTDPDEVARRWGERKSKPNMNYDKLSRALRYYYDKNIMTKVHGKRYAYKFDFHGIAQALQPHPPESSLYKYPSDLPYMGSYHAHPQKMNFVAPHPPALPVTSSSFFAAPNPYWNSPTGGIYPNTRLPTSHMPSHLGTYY
Method in brief: as §1

[4] = molecular target: ELF1 (Homo sapiens, UniProt P32519 1-619)
Method in brief: as §1

[5] = molecular target: T4, EHF (Homo sapiens, UniProt Q9NZC4 1-300)
T4 sequence: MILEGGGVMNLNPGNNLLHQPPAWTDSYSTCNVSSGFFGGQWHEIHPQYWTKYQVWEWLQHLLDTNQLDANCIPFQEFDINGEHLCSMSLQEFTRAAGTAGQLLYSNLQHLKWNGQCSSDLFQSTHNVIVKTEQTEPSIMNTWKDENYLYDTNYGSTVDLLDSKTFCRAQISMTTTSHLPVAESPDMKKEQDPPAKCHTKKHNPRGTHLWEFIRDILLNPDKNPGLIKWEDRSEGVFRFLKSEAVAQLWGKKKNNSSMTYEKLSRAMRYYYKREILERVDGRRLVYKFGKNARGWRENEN
Method in brief: as §1

[6] = molecular target: SPIB (Homo sapiens, UniProt Q01892 1-262)
Method in brief: as §1

[7] = molecular target: ELF4 (Homo sapiens, UniProt Q99607 1-663)
Method in brief: as §1

[8] = molecular target: T5, ELK4 (Homo sapiens, UniProt P28324-2 1-405)
T5 sequence: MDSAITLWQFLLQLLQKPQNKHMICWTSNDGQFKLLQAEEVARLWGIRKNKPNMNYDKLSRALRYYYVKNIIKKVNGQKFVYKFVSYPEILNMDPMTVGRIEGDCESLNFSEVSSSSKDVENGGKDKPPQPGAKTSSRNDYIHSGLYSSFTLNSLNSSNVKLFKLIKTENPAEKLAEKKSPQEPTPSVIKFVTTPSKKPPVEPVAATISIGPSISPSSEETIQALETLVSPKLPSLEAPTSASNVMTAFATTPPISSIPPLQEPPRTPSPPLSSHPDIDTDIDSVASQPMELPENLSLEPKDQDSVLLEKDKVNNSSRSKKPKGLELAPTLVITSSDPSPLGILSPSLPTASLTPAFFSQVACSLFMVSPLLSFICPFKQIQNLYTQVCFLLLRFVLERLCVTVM
Method in brief: as §1

[9] = molecular target: T6, ELF3 (Homo sapiens, UniProt P78545 1-371)
T6 sequence: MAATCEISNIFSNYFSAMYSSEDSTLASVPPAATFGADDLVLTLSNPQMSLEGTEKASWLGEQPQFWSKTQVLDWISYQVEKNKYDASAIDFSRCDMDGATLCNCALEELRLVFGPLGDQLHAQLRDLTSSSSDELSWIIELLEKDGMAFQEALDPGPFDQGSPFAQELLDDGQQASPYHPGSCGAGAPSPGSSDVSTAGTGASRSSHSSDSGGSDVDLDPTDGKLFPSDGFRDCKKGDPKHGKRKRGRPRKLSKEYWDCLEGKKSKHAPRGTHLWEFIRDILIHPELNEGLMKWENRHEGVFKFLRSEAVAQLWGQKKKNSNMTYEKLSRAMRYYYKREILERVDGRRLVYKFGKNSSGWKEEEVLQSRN
Method in brief: as §1

[10] = molecular target: CRX (Homo sapiens, UniProt O43186 1-299)
Method in brief: as §1

[11] = molecular target: ETV1 (Homo sapiens, UniProt P50549 1-477)
Method in brief: as §1

[12] = molecular target: T7, ETV3L (Homo sapiens, UniProt Q6ZN32 1-361)
T7 sequence: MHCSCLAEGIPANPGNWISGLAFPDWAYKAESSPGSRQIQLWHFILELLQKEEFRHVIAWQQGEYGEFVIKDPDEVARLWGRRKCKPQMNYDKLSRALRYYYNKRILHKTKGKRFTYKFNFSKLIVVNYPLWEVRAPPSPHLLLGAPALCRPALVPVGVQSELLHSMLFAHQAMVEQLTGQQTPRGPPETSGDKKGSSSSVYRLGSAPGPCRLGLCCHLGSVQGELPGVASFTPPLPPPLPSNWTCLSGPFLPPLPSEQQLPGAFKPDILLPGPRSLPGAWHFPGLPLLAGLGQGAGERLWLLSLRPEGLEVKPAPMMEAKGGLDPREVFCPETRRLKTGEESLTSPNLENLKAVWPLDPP
Method in brief: as §1

[13] = molecular target: T8, ETS2 (Homo sapiens, UniProt P15036 1-469)
T8 sequence: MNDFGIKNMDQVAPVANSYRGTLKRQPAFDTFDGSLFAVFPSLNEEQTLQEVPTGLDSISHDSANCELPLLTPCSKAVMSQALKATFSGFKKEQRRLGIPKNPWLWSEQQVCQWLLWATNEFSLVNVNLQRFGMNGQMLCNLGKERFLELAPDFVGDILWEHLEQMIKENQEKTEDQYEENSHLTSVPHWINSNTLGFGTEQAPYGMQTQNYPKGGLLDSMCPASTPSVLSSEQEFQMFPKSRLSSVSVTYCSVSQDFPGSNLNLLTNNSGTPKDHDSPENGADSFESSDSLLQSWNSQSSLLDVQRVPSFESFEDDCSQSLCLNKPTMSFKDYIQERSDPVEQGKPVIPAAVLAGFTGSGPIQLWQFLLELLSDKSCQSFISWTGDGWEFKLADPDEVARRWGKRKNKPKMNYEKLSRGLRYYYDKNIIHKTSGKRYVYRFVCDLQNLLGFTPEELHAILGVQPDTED
Method in brief: as §1

[14] = molecular target: T9, SPDEF (Homo sapiens, UniProt O95238 1-335)
T9 sequence: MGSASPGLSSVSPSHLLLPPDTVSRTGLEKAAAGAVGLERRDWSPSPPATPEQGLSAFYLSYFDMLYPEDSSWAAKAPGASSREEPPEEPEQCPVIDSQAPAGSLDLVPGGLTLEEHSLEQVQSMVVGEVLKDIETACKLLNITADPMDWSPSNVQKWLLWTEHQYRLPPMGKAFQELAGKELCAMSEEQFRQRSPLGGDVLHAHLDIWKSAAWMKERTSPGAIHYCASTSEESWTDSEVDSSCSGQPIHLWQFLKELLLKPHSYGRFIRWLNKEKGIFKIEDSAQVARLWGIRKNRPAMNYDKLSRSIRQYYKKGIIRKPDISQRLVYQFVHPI
Method in brief: as §1

[15] = molecular target: T10, ETV7 (Homo sapiens, UniProt Q9Y603 1-341)
T10 sequence: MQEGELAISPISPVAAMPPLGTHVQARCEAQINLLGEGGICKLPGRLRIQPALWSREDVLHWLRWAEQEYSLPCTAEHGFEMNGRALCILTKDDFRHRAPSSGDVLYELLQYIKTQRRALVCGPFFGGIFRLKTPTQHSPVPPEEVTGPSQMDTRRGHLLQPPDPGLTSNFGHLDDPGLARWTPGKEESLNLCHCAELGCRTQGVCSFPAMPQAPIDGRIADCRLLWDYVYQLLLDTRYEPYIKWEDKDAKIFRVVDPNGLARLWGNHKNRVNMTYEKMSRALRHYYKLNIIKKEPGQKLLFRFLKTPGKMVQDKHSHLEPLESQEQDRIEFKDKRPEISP
Method in brief: as §1

Sequence of ELF4 (Q99607 whole entry): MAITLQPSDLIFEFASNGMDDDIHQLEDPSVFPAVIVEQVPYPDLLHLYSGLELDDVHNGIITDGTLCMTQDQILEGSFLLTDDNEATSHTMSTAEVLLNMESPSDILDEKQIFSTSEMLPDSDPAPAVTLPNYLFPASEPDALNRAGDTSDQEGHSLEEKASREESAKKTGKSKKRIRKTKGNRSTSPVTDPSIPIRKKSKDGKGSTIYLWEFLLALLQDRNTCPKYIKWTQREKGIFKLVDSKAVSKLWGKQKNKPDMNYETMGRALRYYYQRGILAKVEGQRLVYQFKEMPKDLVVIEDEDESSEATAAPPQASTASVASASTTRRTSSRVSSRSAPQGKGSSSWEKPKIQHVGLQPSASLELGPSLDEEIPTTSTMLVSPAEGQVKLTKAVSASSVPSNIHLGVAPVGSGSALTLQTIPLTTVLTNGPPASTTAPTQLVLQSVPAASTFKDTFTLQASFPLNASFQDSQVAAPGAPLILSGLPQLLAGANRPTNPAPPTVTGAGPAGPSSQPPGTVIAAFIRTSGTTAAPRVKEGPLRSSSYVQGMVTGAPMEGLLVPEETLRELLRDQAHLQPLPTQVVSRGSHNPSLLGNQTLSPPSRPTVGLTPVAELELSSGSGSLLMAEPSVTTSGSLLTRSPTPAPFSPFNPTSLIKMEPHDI
Sequence of ETV1 (P50549 whole entry): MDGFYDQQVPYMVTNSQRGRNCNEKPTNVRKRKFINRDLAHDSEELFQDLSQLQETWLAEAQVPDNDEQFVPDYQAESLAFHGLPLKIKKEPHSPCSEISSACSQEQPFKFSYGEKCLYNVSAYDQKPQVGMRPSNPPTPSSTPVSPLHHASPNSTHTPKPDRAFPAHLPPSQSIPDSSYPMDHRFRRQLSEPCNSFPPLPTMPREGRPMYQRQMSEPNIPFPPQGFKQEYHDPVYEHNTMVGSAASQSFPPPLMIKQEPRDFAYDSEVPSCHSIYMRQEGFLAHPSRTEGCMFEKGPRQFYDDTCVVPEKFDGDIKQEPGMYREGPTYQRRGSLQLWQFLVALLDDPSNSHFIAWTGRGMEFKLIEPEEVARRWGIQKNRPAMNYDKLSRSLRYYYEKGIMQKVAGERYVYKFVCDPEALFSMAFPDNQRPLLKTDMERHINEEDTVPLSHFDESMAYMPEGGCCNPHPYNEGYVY
Sequence of CRX (O43186 whole entry): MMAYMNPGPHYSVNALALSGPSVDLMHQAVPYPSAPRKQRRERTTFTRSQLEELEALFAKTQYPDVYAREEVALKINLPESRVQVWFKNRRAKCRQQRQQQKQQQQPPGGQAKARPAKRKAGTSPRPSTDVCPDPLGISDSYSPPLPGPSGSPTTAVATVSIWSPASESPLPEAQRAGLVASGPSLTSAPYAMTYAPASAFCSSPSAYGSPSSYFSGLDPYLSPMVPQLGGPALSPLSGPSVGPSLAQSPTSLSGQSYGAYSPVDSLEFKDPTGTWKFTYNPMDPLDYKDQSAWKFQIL
Sequence of ELF1 (P32519 whole entry): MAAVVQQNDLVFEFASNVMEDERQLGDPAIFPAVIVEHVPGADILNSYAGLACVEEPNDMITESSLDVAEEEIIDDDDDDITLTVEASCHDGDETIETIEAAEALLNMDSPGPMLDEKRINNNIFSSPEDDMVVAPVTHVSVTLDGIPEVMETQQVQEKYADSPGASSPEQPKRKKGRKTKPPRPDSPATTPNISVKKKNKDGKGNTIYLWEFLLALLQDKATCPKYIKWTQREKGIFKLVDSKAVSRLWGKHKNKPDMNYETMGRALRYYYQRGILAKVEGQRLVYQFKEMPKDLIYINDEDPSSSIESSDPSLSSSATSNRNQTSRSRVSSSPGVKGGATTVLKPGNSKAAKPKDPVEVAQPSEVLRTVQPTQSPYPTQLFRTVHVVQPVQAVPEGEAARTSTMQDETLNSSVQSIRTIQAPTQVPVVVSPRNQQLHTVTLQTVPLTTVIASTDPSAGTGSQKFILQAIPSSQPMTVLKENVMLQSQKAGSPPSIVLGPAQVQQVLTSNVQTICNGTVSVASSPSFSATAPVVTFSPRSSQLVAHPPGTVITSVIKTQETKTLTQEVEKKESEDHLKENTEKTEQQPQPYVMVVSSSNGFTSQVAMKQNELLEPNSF
Sequence of SPIB (Q01892 whole entry): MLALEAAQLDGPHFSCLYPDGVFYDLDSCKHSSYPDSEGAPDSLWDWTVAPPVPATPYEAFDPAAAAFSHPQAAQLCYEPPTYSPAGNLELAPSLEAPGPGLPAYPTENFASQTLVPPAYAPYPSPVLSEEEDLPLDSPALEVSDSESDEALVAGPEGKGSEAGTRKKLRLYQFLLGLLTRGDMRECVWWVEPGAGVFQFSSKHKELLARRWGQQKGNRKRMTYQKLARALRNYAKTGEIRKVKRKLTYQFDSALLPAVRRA

**Q.** Which binding signal [1] does the source give for TGTGAT here?
**A.** The binding signal was 1.16 fold enrichment (6-mer frequency, TF over GST control).

**Q.** And the binding signal [2]?
**A.** The binding signal was 1.01 fold enrichment (6-mer frequency, TF over GST control).

**Q.** And the binding signal [3]?
**A.** Its binding signal is 1.06 fold enrichment (6-mer frequency, TF over GST control).

**Q.** And the binding signal [4]?
**A.** Its binding signal is 1.01 fold enrichment (6-mer frequency, TF over GST control).

**Q.** What about the binding signal [5] of the same sequence?
**A.** The binding signal was 1.03 fold enrichment (6-mer frequency, TF over GST control).

**Q.** What about the binding signal [6] of the same sequence?
**A.** The binding signal was 1.01 fold enrichment (6-mer frequency, TF over GST control).

**Q.** What about the binding signal [7] of the same sequence?
**A.** The binding signal was 1.05 fold enrichment (6-mer frequency, TF over GST control).

**Q.** And the binding signal [8]?
**A.** Its binding signal is 1.07 fold enrichment (6-mer frequency, TF over GST control).

**Q.** What about the binding signal [9] of the same sequence?
**A.** Its binding signal is 1.14 fold enrichment (6-mer frequency, TF over GST control).

**Q.** And the binding signal [10]?
**A.** The binding signal was 1.12 fold enrichment (6-mer frequency, TF over GST control).

**Q.** And the binding signal [11]?
**A.** Its binding signal is 1.08 fold enrichment (6-mer frequency, TF over GST control).

**Q.** And the binding signal [12]?
**A.** Its binding signal is 1.01 fold enrichment (6-mer frequency, TF over GST control).

**Q.** And the binding signal [13]?
**A.** Its binding signal is 1.09 fold enrichment (6-mer frequency, TF over GST control).

**Q.** And the binding signal [14]?
**A.** Its binding signal is 1.06 fold enrichment (6-mer frequency, TF over GST control).

**Q.** And the binding signal [15]?
**A.** Its binding signal is 1.05 fold enrichment (6-mer frequency, TF over GST control).
